Screening results (PubChem)
Compounds with a hit are over-represented: about 1.3% of the library has one in this group of screens.
PriA SSB inh – K. pneumoniae PriA-SSBct interaction inhibition | AlphaScreen SSBct-PriA binding, biotinylated peptide | inhibition, % at 33 µM | 430,000 tested, 0.6% active; in the data active = inhibition mostly above about 37%, no sharp cut-off; inactive = mostly below about 20%;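 note: plate controls were negative control peptide for no effect and reference peptide for full effect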
3CLpro inhibitor – SARS-CoV 3CLpro protease inhibition | inhibition, % at 6 µM | AID 1706 | recombinant SARS-CoV 3CLpro, quenched FRET peptide cleavage | 290,000 tested, 0.14% active; in the data active = inhibition above about 12%
Mtb hypoxia rep – reduces hypoxia-regulated biosensor signal in M. tuberculosis | M. tuberculosis hypoxia-regulated fluorescent reporter, fluorescence | fluorescence inhibition, % (no concentration beside the values) | 300,000 tested, 0.1% active | AID 1159583; in the data active = fluorescence inhibition mostly above about 23%, no sharp cut-off; inactive = mostly below about 17%
CCHF vOTU inh-1 – blocks the CCHF virus ovarian tumor domain protease; inhibition, % at 11.5 µM; CCHFV vOTU protease, Pep-AMC fluorescence; 370,000 tested, 0.55% active; AID 651958; note: 0% = vehicle wells with enzyme and 100% = no enzyme wells
VHR inh abs – inhibitors of human VHR1 phosphatase (DUSP3); recombinant VHR phosphatase, pNPP absorbance; 290,000 tested, 0.52% active; inhibition, % at 13.3 µM; P51452; in the data active = inhibition above about 50%
Target sequence (P51452 whole entry, looked up): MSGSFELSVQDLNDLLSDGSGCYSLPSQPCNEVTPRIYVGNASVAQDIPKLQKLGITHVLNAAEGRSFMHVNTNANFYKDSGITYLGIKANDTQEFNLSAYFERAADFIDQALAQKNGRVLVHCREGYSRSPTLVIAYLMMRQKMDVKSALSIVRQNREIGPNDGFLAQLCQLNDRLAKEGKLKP
CCHF vOTU inh-2 – CCHFV vOTU protease inhibition, confirmation; shares compounds with CCHF vOTU inh-1; Recombinant CCHFV vOTU, Pep-AMC fluorescence; inhibition, % at 11.5 µM; 1,900 tested, 17% active; AID 686976
* = called active by the depositor. Cut-off read from the data, not from the text of the source, unless noted: active = inhibition above about 30%; inactive = the rest.

For Cc1cc2oc(=O)cc(CN3CCCC3)c2cc1Cl the results were CCHF vOTU inh-1 28.3.
For C=CCn1c(NC(=O)c2ccccc2Cl)c(C#N)c2nc3ccccc3nc21 the results were PriA SSB inh 33.7, 3CLpro inhibitor 0.4, Mtb hypoxia rep 0.6, CCHF vOTU inh-1 81.9*, VHR inh abs 32.6 and CCHF vOTU inh-2 45.5*.
For CC(C)C1OC(CCc2ccccc2)Cc2[nH][nH]c(=O)c21 (stereo not given) the results were CCHF vOTU inh-1 32.8* and CCHF vOTU inh-2 6.3.
`C=CC[C@@H](CC(=O)N[C@@H](CO)Cc1ccccc1)C(=O)N[C@H](COC(=O)[C@@H](CC=C)CC(=O)OC(C)(C)C)Cc1ccccc1` gave PriA SSB inh -10.3, Mtb hypoxia rep -13.1, CCHF vOTU inh-1 39.4* and CCHF vOTU inh-2 -6.0.
For COc1ccc(NC(=O)Nc2cnc(OC)nc2N2CCCC2)c(C)c1 the results were PriA SSB inh -3.0.
For CN(C)c1ccc(N/C=C/C(=O)c2ccco2)cc1 the results were PriA SSB inh -2.6, 3CLpro inhibitor 3.5, Mtb hypoxia rep 13.9, CCHF vOTU inh-1 67.7*, VHR inh abs -5.5 and CCHF vOTU inh-2 -2.0.
O=C(COc1ccnc2c1CCCC2)Nc1nc(-c2ccco2)cs1 was read as PriA SSB inh -5.0.
C=CC[C@@H](CC(=O)N(CCO)Cc1ccccc1)C(=O)N[C@H](COC(=O)[C@@H](CC=C)CC(=O)OC(C)(C)C)c1ccccc1 was read as PriA SSB inh -18.7, CCHF vOTU inh-1 31.6* and CCHF vOTU inh-2 8.5.
Cc1c(Cl)cccc1NC(=O)Nc1ccc2nc(C)n(-c3ccc(F)cc3)c(=O)c2c1 was read as PriA SSB inh -9.0.
CCN(CC)c1ccc2nc3c4ccccc4c(=O)cc-3oc2c1 was read as PriA SSB inh -48.9, 3CLpro inhibitor 0.2, Mtb hypoxia rep -7.2, CCHF vOTU inh-1 9.8 and VHR inh abs 13.0.
Screening CN(C)c1cccc2c(S(=O)(=O)Nc3ccccn3)cccc12 returned PriA SSB inh -16.6, 3CLpro inhibitor 4.3, CCHF vOTU inh-1 37.5*, VHR inh abs -12.4 and CCHF vOTU inh-2 -4.7.
`O=C(CCCN1C(=O)/C(=C/c2ccccc2)SC1=S)Nc1ccc(C(=O)O)c(O)c1` gave PriA SSB inh 7.0, 3CLpro inhibitor 4.8, CCHF vOTU inh-1 30.3*, VHR inh abs 19.0 and CCHF vOTU inh-2 4.9.
`Cc1ccc2c(c1C)-c1c(ccc(C)c1C)C(=O)C2=O` gave PriA SSB inh 1.6, CCHF vOTU inh-1 75.4* and CCHF vOTU inh-2 72.2*.
CCOc1ccc(NC(=O)Nc2ccc3nsnc3c2)cc1 was read as PriA SSB inh -11.5, 3CLpro inhibitor 2.5, Mtb hypoxia rep 7.8, CCHF vOTU inh-1 13.5 and VHR inh abs 19.1.
CCOCCCn1c(N)c(C(=O)Nc2sc3c(c2C(=O)OC)CCCC3)c2nc3ccccc3nc21 was read as PriA SSB inh 7.0, 3CLpro inhibitor -2.6, Mtb hypoxia rep -5.1, CCHF vOTU inh-1 30.9*, VHR inh abs 10.4 and CCHF vOTU inh-2 -5.1.
For CN1CCS/C1=C/C=C1\SC(=S)N(CC(=O)O)C1=O the results were PriA SSB inh 3.5, 3CLpro inhibitor 0.8, Mtb hypoxia rep 58.4*, CCHF vOTU inh-1 34.6*, VHR inh abs 29.6 and CCHF vOTU inh-2 10.2.
Screening Fc1cccc(CNc2ncnc3ccc(-c4ccc5c(c4)OCO5)cc23)c1 returned PriA SSB inh -6.8, Mtb hypoxia rep -8.3, CCHF vOTU inh-1 29.6* and CCHF vOTU inh-2 -12.9.
For O=C(CSC1CCCC1)NCC#CCN1CCOCC1 the results were PriA SSB inh -5.0.
For Cc1nn(C)c(C(=O)N/N=C/c2ccccc2)c1[N+](=O)[O-] the results were 3CLpro inhibitor 5.0, CCHF vOTU inh-1 31.3*, VHR inh abs -10.5 and CCHF vOTU inh-2 -13.3.
